D1 allo mod – allosteric modulators of human D1 dopamine receptor | HEK293 D1, CRE-luciferase, dopamine EC30 potentiation; actives deviate in either direction | B-score at 10 µM | 5.9% of 58,000 active | AID 641;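 active = luminescence count or its row- and column-corrected plate score outside the 99.7% band of the plate's sample wells, on either side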
EphB4 ephrin blk – EphB4-ephrin-B2 interaction antagonism | EphB4 LBD / TNYL-RAW-Alexa532 peptide, fluorescence polarization | AID 720 | P54760 | 0.15% of 97,000 active | inhibition, % at 7 µM;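 active = inhibition above the screen-wide mean inhibition plus 3 SD, cut at about 15% in these data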
Target sequence (P54760 whole entry, looked up, the tested form may be a part): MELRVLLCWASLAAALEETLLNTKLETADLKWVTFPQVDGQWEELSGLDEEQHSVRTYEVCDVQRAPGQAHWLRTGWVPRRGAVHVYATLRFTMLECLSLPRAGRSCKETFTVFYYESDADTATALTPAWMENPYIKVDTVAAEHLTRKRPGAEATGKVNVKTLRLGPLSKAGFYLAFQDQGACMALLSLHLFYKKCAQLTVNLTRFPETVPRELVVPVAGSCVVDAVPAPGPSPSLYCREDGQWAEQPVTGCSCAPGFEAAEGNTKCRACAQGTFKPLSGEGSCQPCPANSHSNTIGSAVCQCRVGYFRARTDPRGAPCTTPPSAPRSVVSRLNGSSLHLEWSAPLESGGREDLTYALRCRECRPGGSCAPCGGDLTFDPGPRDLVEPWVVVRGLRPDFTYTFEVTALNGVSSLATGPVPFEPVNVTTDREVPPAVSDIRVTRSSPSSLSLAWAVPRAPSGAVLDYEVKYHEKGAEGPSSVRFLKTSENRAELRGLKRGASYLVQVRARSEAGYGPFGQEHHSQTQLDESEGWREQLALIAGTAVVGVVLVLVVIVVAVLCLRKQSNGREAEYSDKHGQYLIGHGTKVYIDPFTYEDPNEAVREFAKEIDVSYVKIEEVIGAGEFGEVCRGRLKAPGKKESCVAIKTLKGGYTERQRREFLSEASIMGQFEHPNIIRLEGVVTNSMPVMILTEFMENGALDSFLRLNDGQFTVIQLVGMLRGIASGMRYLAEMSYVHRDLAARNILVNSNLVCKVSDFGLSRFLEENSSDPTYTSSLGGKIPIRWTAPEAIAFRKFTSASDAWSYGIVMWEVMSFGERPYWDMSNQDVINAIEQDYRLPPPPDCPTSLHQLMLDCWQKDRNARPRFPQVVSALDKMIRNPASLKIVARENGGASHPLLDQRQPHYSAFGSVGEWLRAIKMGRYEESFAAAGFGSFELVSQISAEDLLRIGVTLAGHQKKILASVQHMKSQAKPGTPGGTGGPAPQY
hDAT+cocaine – human DAT dopamine uptake with cocaine, either direction. B-score at 10 µM. LLC-PK1 hDAT cells, [14C]-dopamine uptake with cocaine IC80; actives deviate in either direction. 1.3% of 110,000 active. Q01959;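 active = Z score or B-score, a plate-position-corrected score, falls beyond the plate's 99.7% confidence bounds, in either direction; inactive = both scores lie inside the 99.7% bounds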
Each line names hits and unclear results; the compound was inactive in the other large screens. This excerpt belongs to a sample that is enriched for hits.

CCOc1ccc(NC(=O)CNC(=O)c2cn(-c3ccccc3OC)c(=O)c3ccccc23)cc1	none (no result: D1 allo mod)
Cc1nn(-c2ccccc2)c(C)c1C(=O)OC/C(O)=C(\C#N)c1nc2ccccc2[nH]1	hDAT+cocaine -7.91
O=C(Nc1ncccc1Cl)C(Sc1ccccc1)c1ccccc1 (centres undefined)	none (no result: D1 allo mod)
O=C(Nc1ccc(N2CCN(C(=O)c3ccccc3)CC2)c(Cl)c1)c1ccc(Br)o1	none
CCOC(=O)c1[nH]c2ccc(OC)cc2c1NC(=O)CCN1CCCC(C)C1 (centres undefined)	none (no result: D1 allo mod)
O=C(CSc1nc2ccccc2[nH]1)Nc1ccccc1N1CCOCC1	none (no result: D1 allo mod)
CC(=O)N1CCc2cc(NC(=O)c3ccc(C)cc3)ccc21	D1 allo mod -2.59
COc1cc(C2CC(=O)NC3=C2C(=O)CC(C)(C)C3)ccc1O (centres undefined)	none
Cc1nc(=O)c(-c2ccccc2)c(C)n1-c1ccccc1O	D1 allo mod -5.6 (no result: EphB4 ephrin blk)
CC(=O)Nc1cccc(C(=O)NC(C)c2ccc(S(N)(=O)=O)cc2)c1 (centres undefined)	none (no result: D1 allo mod)
CCOC(=O)c1c(NC(=O)C(C)NCc2ccco2)sc2c1CCC(C)C2 (centres undefined)	none (no result: D1 allo mod)
CCOC(=O)N1CCC(N2C(=O)c3ccccc3C2Nc2c(C)cccc2C)CC1 (centres undefined)	none (no result: D1 allo mod, hDAT+cocaine)
O=C(CC1CCCC1)OCn1nnc2ccccc2c1=O	none (no result: EphB4 ephrin blk)
O=C(c1ccc(Cl)c(S(=O)(=O)Nc2ccc(F)cc2)c1)N1CCN(c2ccccn2)CC1	none (no result: D1 allo mod)
CS(=O)(=O)c1ccc(CNC(=O)C2(C(F)(F)F)CC(CCCO)CCCO2)cc1 (centres undefined)	none (no result: D1 allo mod, EphB4 ephrin blk)
NS(=O)(=O)c1ccc(CCNC(=O)NC2(C(F)(F)F)Oc3ccccc3O2)cc1	hDAT+cocaine -6.7
COc1ccc(C2=NOC(C(=O)N3CCN(c4ccccc4OC)CC3)C2)cc1 (centres undefined)	D1 allo mod -3.51
CC1=C(C(=O)NCc2ccccn2)C2(CCC(C)CC2)OC1=O (centres undefined)	none (no result: hDAT+cocaine)
CCC(C)NCCCCOc1ccc(C)cc1[N+](=O)[O-] (centres undefined)	none (no result: D1 allo mod)
O=C(CCCc1ccccc1)Nc1cccnc1	none (no result: D1 allo mod, hDAT+cocaine)
COc1ccc(C(=O)Nc2ccc3oc(-c4cccc(Cl)c4)cc(=O)c3c2O)cc1	none (no result: D1 allo mod, EphB4 ephrin blk)
Cc1ccc(S(=O)(=O)N2CCOCC2)cc1C(=O)N1C(=O)c2cccc(N)c2C1=O	hDAT+cocaine -6.45
CCc1[nH]nc2c1C1(CCN(C(=O)OCc3ccccc3)CC1)C(C#N)=C(N)O2	none
CCOC(=O)Nc1ccc(=O)n(Cc2c(Cl)cccc2Cl)c1	none (no result: D1 allo mod)
CC(C)Oc1ccccc1C1CC(=O)Nc2c1c(=O)n(C)c(=O)n2C (centres undefined)	none (no result: D1 allo mod, hDAT+cocaine)
CCCSc1nnc2n(-c3ccccc3OC)c(=O)c3c4c(sc3n12)CCC4	none (no result: D1 allo mod)
CC(C)c1cn(C2OC(COC(=O)c3ccccc3)C(OC(=O)c3ccccc3)C2OC(=O)c2ccccc2)c(=O)[nH]c1=O (centres undefined)	none (no result: D1 allo mod, EphB4 ephrin blk)
Cc1ccc2cc(COC(=O)C3CCCO3)c(=O)[nH]c2c1 (centres undefined)	none (no result: D1 allo mod)
CCSc1nc2c(c(=O)[nH]c(=O)n2C)n1C	none (no result: D1 allo mod)
COC(=O)[C@@H]1C[C@@]2(O)[C@@H](O)[C@@H](O)[C@@H](O)C[C@H]2N1CC1CCCCC1	none (no result: D1 allo mod, EphB4 ephrin blk)
CCCCn1c(NC(=O)c2ccccc2)c(C#N)c2nc3ccccc3nc21	none (no result: hDAT+cocaine)
CC(=O)c1cccc(NC(=O)CCNS(=O)(=O)c2cccc3nsnc23)c1	none
CCC(C)NS(=O)(=O)c1ccc(-c2csnn2)s1 (centres undefined)	none (no result: D1 allo mod)
COC(=O)CCC(=O)NNC(=O)c1ccc(Cl)cc1Cl	hDAT+cocaine -4.7 (no result: D1 allo mod)
Cc1cc(C)c(N=C2CCCN2Cc2ccccc2)c(C#N)c1	hDAT+cocaine 3 (no result: D1 allo mod)
O=C(NCC1CC1)C1(C(F)(F)F)C/C(=C\Cc2ccccc2)CCCO1 (centres undefined)	none (no result: D1 allo mod, EphB4 ephrin blk)
COc1ccc2cc(CN(Cc3cccnc3)Cc3nnnn3Cc3ccccc3)c(=O)[nH]c2c1	hDAT+cocaine 2.2
COc1ccc(-c2nc(N)ncc2Oc2ccccc2Br)c(O)c1	D1 allo mod 14
N/C(=N\c1nc2c(c(=O)[nH]1)CCC2)Nc1cccc2ccccc12	none (no result: D1 allo mod)
O=c1[nH]c2ccccc2n1CCCSc1cnc2ccccc2n1	none
Oc1cccc(-c2nc3ccccc3s2)c1	D1 allo mod -8.7 (no result: hDAT+cocaine)
Cc1onc(-c2ccccc2)c1C(=O)Nc1ccc(S(=O)(=O)NC2=NCCCCC2)cc1	EphB4 ephrin blk 20
C=CCn1c(N)nc2ccccc21	hDAT+cocaine -2.58
O=C(CSc1nnc(-c2ccc(Cl)s2)o1)N1CCCc2ccccc21	D1 allo mod -2.7
CCC(=O)Nc1nc2n(n1)C(c1ccc(OC)cc1)C=C(c1ccccc1)N2 (centres undefined)	none (no result: D1 allo mod)
CC(C)Oc1ccc(C(CC(=O)O)NC(=O)c2cccs2)cc1 (centres undefined)	none (no result: D1 allo mod)
COc1ccc(CNC(=O)CCn2c(=O)oc3ccccc32)cc1	none
Cc1cccc2cc(CN(Cc3ccco3)C(=O)NC3CCCCC3)c(=O)[nH]c12	hDAT+cocaine 2.44
COc1ccc(CN(Cc2nc3ccccc3c(=O)[nH]2)C(=O)NC2CCCCC2)cc1	none
c1ccc2c(c1)ccc1nnc(SCc3ccc4c(c3)OCCO4)n12	none (no result: D1 allo mod)
CCN(CC)S(=O)(=O)c1ccc(OC)c(NC(=O)c2cccc([N+](=O)[O-])c2C)c1	hDAT+cocaine -7.7 (no result: D1 allo mod)
N#Cc1ccccc1N=C1CCCN1Cc1ccccc1	none

Compound activity: PubChem, several laboratories
